Assay results taken from PubChem BioAssay (EPA / NIEHS).
Some compounds were tested as several samples or in several runs, with calls that do not always agree. Calls of active or inactive are those of the source. The calls were made as follows: active = hit-call score of the fitted dose curve at least 0.9, where 1 is the maximum; inactive = score below 0.9.

Assays:
[1] = ATG_CRE_CIS: Attagene CIS-FACTORIAL HepG2 Assay for human cAMP Responsive Element (CRE) binding protein 3 (AID 2282926); details: HepG2 CRE cis-reporter, Attagene multiplexed mRNA; actives raise or lower the signal
How it was run: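 HepG2 cells transiently transfected with cis-element-driven multiple reporter transcription units; CRE reporter mRNA measured 24 h after dosing by RT-PCR, 6-FAM labelling, HpaI digestion and capillary electrophoresis. Bidirectional fit versus DMSO baseline.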

[2] = molecular target: CCAAT/enhancer-binding protein beta (Homo sapiens) (UniProt P17676); assay: ATG_C_EBP_CIS: Attagene CIS-FACTORIAL HepG2 Assay for human CCAAT/Enhancer Binding Protein (C/EBP) beta (AID 2282927); details: HepG2 Attagene cis-factorial transcription factor reporter; actives raise or lower the signal
How it was run: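 HepG2 transiently transfected with multiplexed reporter units under cis-regulatory promoters reporting endogenous C/EBPb activity. After 24 h exposure, reporter mRNA assayed by RT-PCR, fluorescent labelling, HpaI digestion and capillary electrophoresis; bidirectional fitting versus DMSO.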

[3] = ATG_CMV_CIS: Attagene CIS-FACTORIAL HepG2 Assay for human CMV (Internal Marker) (AID 2282928); details: HepG2 CMV promoter reporter, transcription factor profiling; actives raise or lower the signal;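 also: endpoint acts as a background internal control marker rather than a target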
How it was run: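 HepG2 cells transiently transfected with multiple cis-regulated reporter units; 24 h compound exposure. Reporter mRNA quantified by RT-PCR, 6-FAM primer-extension labeling, HpaI digestion and capillary electrophoresis; bidirectional fitting against DMSO baseline.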

[4] = ATG_DR4_LXR_CIS: Attagene CIS-FACTORIAL HepG2 Assay for human Liver X Receptor (LXR), DR4 submotif (AID 2282929); details: HepG2 Attagene DR4 cis-reporter, mRNA transcription; actives raise or lower the signal
How it was run: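 HepG2 cells were transiently transfected with multiple cis-regulated reporter units and dosed for 24 hours. The DR4 reporter mRNA was quantified by RT-PCR, 6-FAM labelling and capillary electrophoresis. Bidirectional fits used DMSO as baseline.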

[5] = molecular target: Aryl hydrocarbon receptor (Homo sapiens) (UniProt P35869); assay: ATG_Ahr_CIS: Attagene CIS-FACTORIAL HepG2 Assay for human Aryl Hydrocarbon Receptor (Ahr) (AID 2282930); details: HepG2 AhR cis-factorial reporter transcription; actives raise or lower the signal
How it was run: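 HepG2 cells transiently transfected with cis-element-driven multiplexed reporter units; endogenous AhR activity read as reporter mRNA 24 h after dosing, via RT-PCR, 6-FAM labelling, HpaI digestion and capillary electrophoresis. Bidirectional fit relative to DMSO.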

[6] = ATG_AP_1_CIS: Attagene CIS-FACTORIAL HepG2 Assay for human Activator Protein 1 (AP-1) (AID 2282931); details: HepG2 Attagene cis-factorial AP-1 reporter mRNA; actives raise or lower the signal
How it was run: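 HepG2 cells transiently transfected with cis-element-driven reporter transcription units, dosed for 24 hours. Reporter mRNA measured by RT-PCR, 6-FAM labelling, HpaI digestion and capillary electrophoresis. Bidirectional fitting against DMSO baseline.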

[7] = ATG_AP_2_CIS: Attagene CIS-FACTORIAL HepG2 Assay for human Activator Protein 2 (AP-2) (AID 2282932); details: HepG2 AP-2 cis-reporter, Attagene transcription factor profiling; actives raise or lower the signal
How it was run: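 Multiplexed mRNA reporter assay in HepG2: cis-regulated units report endogenous factor activity after 24 h treatment. Fluorescence from capillary electrophoresis of RT-PCR products gives the signal, with DMSO as baseline.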

[8] = ATG_BRE_CIS: Attagene CIS-FACTORIAL HepG2 Assay for human Bone Morphogenetic Protein (BMP) Response Element (BRE) (AID 2282933); details: HepG2 BMP response element reporter, Attagene transcription factor profiling; actives raise or lower the signal
How it was run: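 A HepG2 multiplex reporter system measured inducible reporter mRNA 24 h post-dosing. Detection: RT-PCR, 6-FAM primer extension, HpaI digestion, capillary electrophoresis. Activity fitted bidirectionally relative to DMSO.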

[9] = molecular target: Retinoic acid receptor alpha (Homo sapiens) (UniProt P10276); assay: ATG_DR5_RAR_CIS: Attagene CIS-FACTORIAL HepG2 Assay for human Retinoic Acid Receptor Alpha (RARE), DR5 submotif (AID 2282934); details: HepG2 Attagene cis-factorial RARE DR5 reporter, mRNA; actives raise or lower the signal;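 as to AC50: reporter responds to endogenous RAR alpha beta and gamma in HepG2 not RARA alone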
How it was run: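 HepG2 cells transiently transfected with multiplexed reporter units; DR5 cis-element drives reporter through endogenous transcription factors. After 24 h dosing, reporter mRNA quantified by RT-PCR, fluorescent labeling, HpaI digestion and capillary electrophoresis; bidirectional fitting versus DMSO.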

[10] = molecular target: Transcription factor E2F1 (Homo sapiens) (UniProt Q01094); assay: ATG_E2F_CIS: Attagene CIS-FACTORIAL HepG2 Assay for human E2F Transcription Factor 1 (AID 2282935); details: HepG2 Attagene cis-reporter, E2F reporter RNA transcripts; actives raise or lower the signal
How it was run: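 Measures reporter transcript levels via RT-PCR with capillary electrophoresis detection in HepG2 cells harboring cis-regulated reporter units; 24 h post-dose; bidirectional curve fitting with DMSO as baseline.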

[11] = ATG_E_Box_CIS: Attagene CIS-FACTORIAL HepG2 Assay for human Enhancer Box (E-box) (AID 2282936); details: HepG2 E-box cis-reporter transcription, actives raise or lower the signal
How it was run: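 First, HepG2 cells receive multiple cis-regulated reporter constructs by transient transfection. Next, chemicals are applied for 24 h. Finally, reporter mRNA is quantified via RT-PCR and capillary electrophoresis, with DMSO as baseline.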

[12] = ATG_M_61_CIS: Attagene CIS-FACTORIAL HepG2 Assay for M61 Transcription Factor (Internal Marker) (AID 2282937); details: HepG2 Attagene CIS-FACTORIAL M61 internal marker reporter; actives raise or lower the signal
How it was run: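 HepG2 cells transiently transfected with multiplexed cis-promoter reporter units reporting endogenous transcription factor activity, measured 24 h after dosing. Reporter mRNA quantified by RT-PCR and capillary electrophoresis; bidirectional fit against DMSO baseline.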

[13] = ATG_EGR_CIS: Attagene CIS-FACTORIAL HepG2 Assay for human Early Growth Response 1 (EGR1) (AID 2282938); details: HepG2 Attagene CIS-FACTORIAL EGR reporter mRNA; actives raise or lower the signal
How it was run: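 HepG2 cells transiently transfected with cis-element-driven multiplexed reporter units, dosed for 24 h. EGR1-element reporter mRNA quantified by RT-PCR, 6-FAM labelling, HpaI digestion and capillary electrophoresis; bidirectional fit versus DMSO.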

[14] = ATG_M_19_CIS: Attagene CIS-FACTORIAL HepG2 Assay for M19 Transcription Factor (Internal Marker) (AID 2282939); details: HepG2 Attagene CIS-FACTORIAL M19 internal marker reporter; actives raise or lower the signal
How it was run: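 Chemical-treated HepG2 (24 h) with MRTU constructs; reporter transcripts detected by fluorescent RT-PCR fragment analysis on capillary electrophoresis. Internal background marker, DMSO as baseline.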

[15] = ATG_ERE_CIS: Attagene CIS-FACTORIAL HepG2 Assay for Estrogen Response Element (ERE) (AID 2282940); details: HepG2 ERE cis-reporter, Attagene RNA transcript; actives raise or lower the signal
How it was run: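 Human liver cells (HepG2) bearing transiently transfected, promoter-regulated reporter units were exposed 24 h. Reporter mRNA induction was detected by capillary electrophoresis of labelled RT-PCR products and fitted bidirectionally to DMSO.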

[16] = ATG_Ets_CIS: Attagene CIS-FACTORIAL HepG2 Assay for human Erythroblast Transformation Specific (ETS) (AID 2282941); details: HepG2 ETS cis-reporter transcription, actives raise or lower the signal
How it was run: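 HepG2 cells transiently transfected with cis-promoter reporter transcription units were dosed for 24 h; reporter mRNA was measured by RT-PCR, 6-FAM primer extension, HpaI digestion and capillary electrophoresis, with bidirectional fitting against DMSO baseline.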

[17] = molecular target: Hepatocyte nuclear factor 3-beta (Homo sapiens) (UniProt Q9Y261); assay: ATG_FoxA2_CIS: Attagene CIS-FACTORIAL HepG2 Assay for human Forkhead box A2 (FOXA2) (AID 2282942); details: HepG2 cis-reporter transcription factor activity, 24 h; actives raise or lower the signal
How it was run: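 HepG2 transiently transfected with a multiplexed cis-promoter reporter library read endogenous FOXA2 activity. After 24 h compound exposure, reporter mRNA was quantified by RT-PCR, HpaI digestion and capillary electrophoresis. Bidirectional fit against DMSO.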

[18] = ATG_FoxO_CIS: Attagene CIS-FACTORIAL HepG2 Assay for human Forkhead box O (FoxO) (AID 2282943); details: HepG2 Attagene cis-reporter, FoxO element, mRNA; actives raise or lower the signal
How it was run: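 HepG2 cells transiently transfected with cis-element-driven reporter units report endogenous FoxO activity. After 24 h chemical exposure, reporter mRNA quantified by RT-PCR, fluorescent labeling, HpaI digestion and capillary electrophoresis; bidirectional fit versus DMSO.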

[19] = ATG_GATA_CIS: Attagene CIS-FACTORIAL HepG2 Assay for human GATA Binding Protein (AID 2282944); details: HepG2 GATA cis-element reporter, Attagene multiplex mRNA; actives raise or lower the signal
How it was run: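 Transfected cis-reporter HepG2 cells were treated with chemicals for 24 hours. Total RNA was then converted to cDNA, amplified with reporter-specific primers and analysed by fluorescent capillary electrophoresis, using DMSO-treated wells as baseline.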

[20] = ATG_GLI_CIS: Attagene CIS-FACTORIAL HepG2 Assay for human Zinc Finger Protein GLI1 (AID 2282945); details: HepG2, Attagene cis-factorial reporter mRNA, GLI element; actives raise or lower the signal
How it was run: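 Transiently transfected HepG2 cells report endogenous transcription factor activity via cis-element-driven reporter units. After 24 h compound exposure, reporter mRNA was measured by RT-PCR with capillary electrophoresis; bidirectional fitting against DMSO baseline.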

Sequence of Transcription factor E2F1 (Homo sapiens) (Q01094 whole entry, looked up): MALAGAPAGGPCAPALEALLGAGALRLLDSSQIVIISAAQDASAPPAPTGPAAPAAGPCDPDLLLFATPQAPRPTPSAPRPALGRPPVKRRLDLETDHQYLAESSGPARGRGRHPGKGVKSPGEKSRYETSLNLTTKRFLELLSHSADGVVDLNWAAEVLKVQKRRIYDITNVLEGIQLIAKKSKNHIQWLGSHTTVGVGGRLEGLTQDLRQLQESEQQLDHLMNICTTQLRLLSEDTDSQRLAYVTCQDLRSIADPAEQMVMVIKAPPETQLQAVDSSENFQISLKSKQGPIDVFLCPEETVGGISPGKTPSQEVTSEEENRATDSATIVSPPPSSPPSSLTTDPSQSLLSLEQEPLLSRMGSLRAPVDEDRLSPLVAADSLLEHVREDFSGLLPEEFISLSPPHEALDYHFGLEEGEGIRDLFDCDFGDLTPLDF
Sequence of Hepatocyte nuclear factor 3-beta (Homo sapiens) (Q9Y261 whole entry, looked up): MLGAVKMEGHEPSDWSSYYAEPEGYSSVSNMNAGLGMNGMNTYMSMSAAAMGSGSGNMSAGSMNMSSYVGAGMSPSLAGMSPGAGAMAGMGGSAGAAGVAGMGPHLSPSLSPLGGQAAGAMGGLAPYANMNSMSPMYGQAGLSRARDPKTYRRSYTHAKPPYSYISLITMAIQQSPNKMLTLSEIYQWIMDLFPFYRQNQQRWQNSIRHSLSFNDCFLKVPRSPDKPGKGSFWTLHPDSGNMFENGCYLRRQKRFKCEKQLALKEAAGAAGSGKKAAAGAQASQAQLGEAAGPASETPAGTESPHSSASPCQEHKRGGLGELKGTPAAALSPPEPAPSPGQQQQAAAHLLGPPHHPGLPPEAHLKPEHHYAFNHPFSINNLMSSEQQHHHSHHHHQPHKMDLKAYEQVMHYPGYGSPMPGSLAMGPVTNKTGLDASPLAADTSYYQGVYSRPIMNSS
Sequence of Aryl hydrocarbon receptor (Homo sapiens) (P35869 whole entry, looked up): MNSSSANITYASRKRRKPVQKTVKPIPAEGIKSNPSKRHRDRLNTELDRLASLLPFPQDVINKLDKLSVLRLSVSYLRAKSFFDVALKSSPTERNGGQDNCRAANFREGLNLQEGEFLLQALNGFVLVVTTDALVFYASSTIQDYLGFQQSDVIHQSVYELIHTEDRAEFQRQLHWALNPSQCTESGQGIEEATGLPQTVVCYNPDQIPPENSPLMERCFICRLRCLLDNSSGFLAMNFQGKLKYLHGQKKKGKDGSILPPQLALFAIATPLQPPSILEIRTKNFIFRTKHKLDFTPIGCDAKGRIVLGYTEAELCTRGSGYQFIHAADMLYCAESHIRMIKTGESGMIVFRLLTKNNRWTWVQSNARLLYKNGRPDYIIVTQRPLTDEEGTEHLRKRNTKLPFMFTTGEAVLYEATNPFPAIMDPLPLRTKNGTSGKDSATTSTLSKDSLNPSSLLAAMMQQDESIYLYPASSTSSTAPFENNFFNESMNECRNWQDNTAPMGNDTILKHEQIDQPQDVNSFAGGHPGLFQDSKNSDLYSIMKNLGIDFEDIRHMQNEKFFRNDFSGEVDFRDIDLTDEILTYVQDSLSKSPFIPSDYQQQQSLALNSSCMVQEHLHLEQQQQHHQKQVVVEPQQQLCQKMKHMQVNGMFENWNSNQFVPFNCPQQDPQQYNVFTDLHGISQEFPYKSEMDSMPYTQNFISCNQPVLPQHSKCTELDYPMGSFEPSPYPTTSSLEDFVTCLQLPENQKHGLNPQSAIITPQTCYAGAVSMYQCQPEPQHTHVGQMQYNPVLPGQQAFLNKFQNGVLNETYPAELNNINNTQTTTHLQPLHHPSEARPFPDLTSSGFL
Sequence of Retinoic acid receptor alpha (Homo sapiens) (P10276 whole entry, looked up): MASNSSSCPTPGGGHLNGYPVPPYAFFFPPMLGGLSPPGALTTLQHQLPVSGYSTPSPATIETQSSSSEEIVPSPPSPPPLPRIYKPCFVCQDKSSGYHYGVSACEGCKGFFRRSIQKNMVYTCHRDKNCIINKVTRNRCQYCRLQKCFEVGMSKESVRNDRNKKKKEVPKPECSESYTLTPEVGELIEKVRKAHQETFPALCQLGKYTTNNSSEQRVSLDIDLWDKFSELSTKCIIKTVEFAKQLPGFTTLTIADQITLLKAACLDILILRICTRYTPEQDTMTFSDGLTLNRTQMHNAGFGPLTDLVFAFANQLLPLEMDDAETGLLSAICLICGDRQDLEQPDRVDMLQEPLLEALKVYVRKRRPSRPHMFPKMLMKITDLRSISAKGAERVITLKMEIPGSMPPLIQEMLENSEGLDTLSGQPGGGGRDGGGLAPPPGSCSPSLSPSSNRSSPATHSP
Sequence of CCAAT/enhancer-binding protein beta (Homo sapiens) (P17676 whole entry, looked up): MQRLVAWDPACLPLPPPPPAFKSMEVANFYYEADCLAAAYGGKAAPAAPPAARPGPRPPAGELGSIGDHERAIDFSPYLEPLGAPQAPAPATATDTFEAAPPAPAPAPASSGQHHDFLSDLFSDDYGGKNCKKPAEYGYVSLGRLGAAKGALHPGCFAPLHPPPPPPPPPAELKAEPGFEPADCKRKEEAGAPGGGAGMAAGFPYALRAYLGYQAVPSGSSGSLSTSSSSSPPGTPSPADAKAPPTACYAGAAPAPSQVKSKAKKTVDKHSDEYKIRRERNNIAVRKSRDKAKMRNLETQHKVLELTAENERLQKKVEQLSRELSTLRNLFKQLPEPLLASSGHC

SMILES: Cc1ccc(O)c(C)c1
- outcome [1]: inactive
- outcome [2]: inactive
- outcome [3]: inactive
- outcome [4]: inactive
- outcome [5]: inactive
- outcome [6]: inactive
- outcome [7]: inactive
- outcome [8]: inactive
- outcome [9]: inactive
- outcome [10]: inactive
- outcome [11]: inactive
- outcome [12]: inactive
- outcome [13]: inactive
- outcome [14]: inactive
- outcome [15]: inactive
- outcome [16]: inactive
- outcome [17]: inactive
- outcome [18]: inactive
- outcome [19]: inactive
- outcome [20]: inactive

SMILES: C[C@]12CCC(=O)C=C1CC[C@@H]1[C@@H]2CC[C@@]2(C)[C@H]1CC[C@]2(C)O
- outcome [1]: inactive
- outcome [2]: inactive
- outcome [3]: inactive
- AC50 [4]: 163 µM (active)
- outcome [4]: inactive
- AC50 [6]: 114 µM (active)
- outcome [6]: inactive
- AC50 [7]: 33.9 µM (active)
- outcome [7]: inactive
- outcome [9]: inactive
- outcome [10]: inactive
- outcome [11]: inactive
- outcome [13]: inactive
- outcome [14]: inactive
- outcome [16]: inactive
- outcome [17]: inactive
- outcome [18]: inactive
- outcome [19]: inactive
- outcome [20]: inactive

SMILES: CC(C)(O)C(=O)Nc1ccc([N+](=O)[O-])c(C(F)(F)F)c1
- AC50 [1]: 51 µM (active)
- outcome [1]: inactive
- AC50 [2]: 57.1 µM (active)
- outcome [2]: inactive
- outcome [3]: inactive
- outcome [4]: inactive
- outcome [6]: inactive
- outcome [7]: inactive
- outcome [9]: inactive
- outcome [10]: inactive
- outcome [11]: inactive
- outcome [12]: inactive
- outcome [13]: inactive
- outcome [14]: inactive
- outcome [15]: inactive
- outcome [16]: inactive
- outcome [17]: inactive
- outcome [18]: inactive
- outcome [19]: inactive
- outcome [20]: inactive

SMILES: c1cc2ccc3cccc4ccc(c1)c2c34
- outcome [1]: inactive
- outcome [2]: inactive
- outcome [3]: inactive
- outcome [4]: inactive
- AC50 [5]: 68.7 µM (active)
- outcome [6]: inactive
- outcome [7]: inactive
- outcome [8]: inactive
- AC50 [9]: 7.9 µM (active)
- outcome [10]: inactive
- outcome [11]: inactive
- outcome [12]: inactive
- outcome [13]: inactive
- outcome [14]: inactive
- outcome [15]: inactive
- outcome [16]: inactive
- outcome [17]: inactive
- outcome [18]: inactive
- outcome [19]: inactive
- outcome [20]: inactive

SMILES: O=C(NC(=O)c1c(F)cccc1F)Nc1cc(Cl)c(OC(F)(F)C(F)F)c(Cl)c1
- outcome [1]: inactive
- outcome [2]: inactive
- outcome [3]: inactive
- outcome [4]: inactive
- outcome [5]: inactive
- outcome [6]: inactive
- outcome [7]: inactive
- outcome [8]: inactive
- outcome [9]: inactive
- outcome [10]: inactive
- outcome [11]: inactive
- outcome [13]: inactive
- outcome [14]: inactive
- outcome [15]: inactive
- outcome [16]: inactive
- outcome [17]: inactive
- outcome [18]: inactive
- outcome [19]: inactive
- outcome [20]: inactive
